Assay outcomes from PubChem.
SARS 3CLpro inh = SARS-CoV 3CLpro protease inhibition; recombinant SARS-CoV 3CLpro, quenched FRET peptide cleavage; inhibition, % at 6 µM; 290,000 compounds, 0.14% hits; in the data active means inhibition above about 12%
SSB-PriA inh = blocks PriA binding to SSB C-terminal tail; AlphaScreen SSBct-PriA binding, biotinylated peptide; inhibition, % at 33 µM; 430,000 compounds, 0.6% hits; AID 1272365; in the data active means inhibition mostly above about 37%, no sharp cut-off; inactive means mostly below about 20%;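 further: plate controls were negative control peptide for no effect and reference peptide for full effect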
CCHF vOTU inh-1 = CCHFV vOTU protease inhibition | inhibition, % at 11.5 µM | Pep-AMC fluorescence | 370,000 compounds, 0.55% hits; further: 0% = vehicle wells with enzyme and 100% = no enzyme wells
DUSP3 inh = blocks human VHR1 dual specificity phosphatase. recombinant VHR phosphatase, pNPP absorbance. P51452. inhibition, % at 13.3 µM. AID 1654. 290,000 compounds, 0.52% hits; in the data active means inhibition above about 50%
Target sequence (P51452 whole entry, looked up): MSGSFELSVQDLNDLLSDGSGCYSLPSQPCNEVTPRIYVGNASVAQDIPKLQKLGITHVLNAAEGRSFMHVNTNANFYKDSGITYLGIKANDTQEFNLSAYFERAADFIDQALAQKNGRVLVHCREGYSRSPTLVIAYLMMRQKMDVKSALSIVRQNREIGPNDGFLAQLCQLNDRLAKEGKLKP
Mtb hypoxia rep = inhibitors of hypoxia-regulated fluorescent reporter in Mycobacterium tuberculosis | M. tuberculosis hypoxia-regulated fluorescent reporter, fluorescence | fluorescence inhibition, % (no concentration beside the values) | 300,000 compounds, 0.1% hits | AID 1159583; in the data active means fluorescence inhibition mostly above about 23%, no sharp cut-off; inactive means mostly below about 17%
CCHF vOTU inh-2 = confirmation of CCHF virus vOTU protease inhibitors; shares compounds with CCHF vOTU inh-1; Recombinant CCHFV vOTU, Pep-AMC fluorescence; inhibition, % at 11.5 µM; 1,900 compounds, 17% hits
* = called active by the depositor; i = inactive; x = not tested or not shown. This is a sample that favours compounds with a hit; in the whole collection about 1.3% have one here. Unless noted, no stated cut-off is given here; in the data, active means inhibition above about 30%; inactive means the rest.

SMILES	SARS 3CLpro inh	SSB-PriA inh	CCHF vOTU inh-1	DUSP3 inh	Mtb hypoxia rep	CCHF vOTU inh-2
CC(=O)[C@@H]1[C@@H]2C(=O)N(Cc3ccccc3)C(=O)[C@@H]2C2c3ccccc3C=CN21 (stereo not given in full)	-1.5	6.5	64.0*	22.2	11.0	32.9*
CN(C)CCN(C(=O)c1ccsc1)C1CCOCC1	x	-18.0	x	x	x	x
C=CCC[C@@H](Cc1ccc(F)cc1)C(=O)OC[C@@H](Cc1c[nH]c2ccccc12)NC(=O)[C@H](CC=C)CC(=O)N(CCO)Cc1ccccc1	x	3.5	20.8	x	x	x
CCOc1cc(C(=O)Nc2nnc(-c3ccc4c(c3)CCCC4)o2)cc(OCC)c1OCC	x	-14.0	x	x	x	x
CCC(C(=O)N1CCN(Cc2nc3ccccc3[nH]2)CC1)c1ccccc1 (stereo not given)	x	-10.0	x	x	x	x
O=C(NC1CCC(Oc2cnccn2)CC1)c1ccc(N2CCOCC2)cc1 (stereo not given)	x	-5.0	x	x	x	x
CCN(C[C@H]1N[C@@](CC)(C(=O)OC)[C@H]2C(=O)N(Cc3ccccc3)C(=O)[C@@H]12)S(=O)(=O)c1ccc(OC)cc1	x	-8.2	32.9*	x	-10.6	-10.0
CCOc1ccc(N=Cc2ccc([N+](=O)[O-])cc2)c(O)c1	x	x	35.2*	x	x	-2.7
CN(C(=S)Nc1ccccc1)c1ccccc1	-0.8	-4.2	0.6	-8.4	6.5	x
COC1(CNC(=O)Cc2cccs2)CCSC1 (stereo not given)	x	14.0	x	x	x	x
O=C1c2ccccc2C(=O)N1CC1c2ccccc2CCN1C(=O)C1CCCCC1 (stereo not given)	-5.0	1.2	-10.1	-24.9	5.9	x
O=C(NCCn1nc(C(F)(F)F)c2c1CCOC2)C1CCC1	x	2.0	x	x	x	x
CCN1CCN(c2nc3ccc(OC(=O)c4ccccc4Br)cc3s2)CC1	x	12.0	x	x	x	x
O=[N+]([O-])c1ccc(C(Nc2nccs2)c2ccc3cccnc3c2O)cc1 (stereo not given)	x	77.0	x	x	x	x
Cc1ccc(C)c(NC(=O)CSc2ccc(-c3ccccn3)nn2)c1	x	36.6	x	x	x	x
Cc1nc(Nc2cccnc2)sc1C(=O)O	x	-6.0	x	x	x	x
O=C(NCCn1ncc2c(N3CCN(c4ccc(F)cc4)CC3)ncnc21)c1ccc2ccccc2c1	x	-9.0	x	x	x	x
O=C(CSCc1ccccc1)Nc1c2c(nn1-c1ccccc1)CSC2	x	-8.0	x	x	x	x
C=CCN(CC=C)C(=S)Nc1ccc2nsnc2c1	5.9	-106.3	51.5*	26.2	12.3	87.3*
N#Cc1c(-c2ccccc2)nc(SCc2cccc(Cl)c2)[nH]c1=O	7.0	17.3	31.8*	-11.9	10.9	7.8
CCOC(=O)[C@]12CCC=C1N(Cc1ccco1)C(=O)[C@H](CC(=O)NCc1cccs1)C2	x	x	32.6*	x	x	-24.2
O=C(COC(=O)c1ccc([N+](=O)[O-])s1)NCc1ccc(F)cc1	-0.6	4.4	71.3*	1.3	6.5	77.4*
COc1ccc(NC(=S)Nc2cccc3cnccc23)cc1	2.0	16.5	3.2	8.1	10.0	x
O=C(Nc1ccc(F)cc1)c1ccccc1Oc1ccc(C(F)(F)F)cc1[N+](=O)[O-]	2.4	38.3	30.9*	1.2	-6.6	-4.9
CCCCCCCCCC(=O)N[C@@H]1c2cc(OC)c(OC)cc2C[C@H]1O	x	-8.8	31.3*	x	1.6	-0.7
SMILES	SARS 3CLpro inh	SSB-PriA inh	CCHF vOTU inh-1	DUSP3 inh	Mtb hypoxia rep	CCHF vOTU inh-2
CC1CC(C)CN(S(=O)(=O)c2ccc3c(c2)CCN3C(=O)CCC(=O)O)C1 (stereo not given)	1.4	2.9	x	-1.9	-3.6	x
CC(C)(C)c1ccc(/C=N/OCC(=O)NCc2ccc(F)cc2)cc1	8.3	x	45.6*	5.0	x	13.4
O=C(c1ccc(S(=O)(=O)c2ccccc2)cc1)N1CCc2ccccc2C1	6.8	7.2	34.8*	-2.2	11.0	-16.5
CS(=O)(=O)N1C2CCC1CC(NC(=O)Cc1ccc3c(c1)OCO3)C2 (stereo not given)	x	1.0	x	x	x	x
Cc1ccc(/C=[N+](\[O-])c2ccc(N(C)C)cc2)c2nsnc12	-1.2	22.7	55.8*	15.2	-0.3	-12.0
O=C1OCCN1/N=C/c1ccc([N+](=O)[O-])o1	-2.2	x	34.8*	-6.8	x	0.4
COc1ccc(NC2=C(NCCO)C(=O)c3ccccc3C2=O)cc1	1.6	23.5	87.5*	10.5	-4.6	57.0*
CCOC(=O)CSc1nc(-c2ccc(OC)cc2)ns1	3.3	-36.4	33.3*	1.8	7.9	0.0
COc1cc(/C=N/Nc2ccc(S(N)(=O)=O)cc2)cc(OC)c1OC	1.9	x	30.4*	10.6	x	-2.6
O=C(NCCc1csc(-n2cccn2)n1)c1cc(-c2ccco2)on1	x	3.0	x	x	x	x
COc1cccc(/C=N/Nc2nnc(C)n2N)c1O	-6.9	x	88.5*	-15.3	x	-7.5
COc1ccc(N2CC(C(=O)Nc3nnc(C4CCCCC4)s3)CC2=O)cc1 (stereo not given)	1.2	-3.0	30.4*	-11.2	10.7	4.9
O=C(/C=C/c1ccc(-c2cccc([N+](=O)[O-])c2)o1)N1CCOCC1	0.3	-8.9	10.4	0.9	-1.1	x
CC1CCC(NC(=O)C(NS(=O)(=O)c2cccc3nsnc23)C(C)C)CC1 (stereo not given)	-0.6	11.8	30.6*	10.7	3.9	-10.7
O=C(Cc1ccc(F)cc1)Nc1nnc(C2CCCCC2)o1	x	-1.0	x	x	x	x
COCCN(Cc1ccoc1)S(=O)(=O)c1cc(C)c(C)cc1OC	x	-2.0	x	x	x	x
CCCN(CC(=O)Nc1ccccc1C)C(=O)C1CCN(S(=O)(=O)c2ccc3c(c2)OCCO3)CC1	x	-9.8	35.1*	x	11.2	-12.6
Cc1nnc(N/N=C/c2ccco2)n1N	6.0	x	88.6*	-1.8	x	-16.3
Cc1cc(C)nc(SCC(=O)N/N=C/c2cccn2-c2cccc(C(F)(F)F)c2)n1	1.6	x	30.1*	10.6	x	2.2
COc1ccccc1CNC(=O)c1cc(-c2ccncc2)nc2c(Cl)cccc12	-1.8	5.8	-8.7	2.3	3.8	x
CCOCCCNC(=O)C1CCCN(S(=O)(=O)c2cccc3nsnc23)C1 (stereo not given)	-0.2	-1.5	0.9	2.2	x	x
CCCCNC(=O)c1nc(C2CCN(S(=O)(=O)c3ccc(Cl)cc3)CC2)oc1-c1ccccc1	x	x	-7.7	x	x	x
CCC(=O)NC(NC(=S)Nc1cccc2cccnc12)C(Cl)(Cl)Cl (stereo not given)	-2.7	-2.4	-1.6	-3.8	9.9	x
O=C1C=C(N2CCCCC2)c2ccccc2C1=O	x	15.4	81.8*	x	-0.1	81.5*
CCCCOc1ccc(C(=O)Nc2nc3c(s2)CCCC3)cc1	x	9.0	x	x	x	x
SMILES	SARS 3CLpro inh	SSB-PriA inh	CCHF vOTU inh-1	DUSP3 inh	Mtb hypoxia rep	CCHF vOTU inh-2
COc1cc(C(=O)NNC(=S)NC(=O)c2ccc(Cl)cc2)cc(OC)c1OC	4.0	11.9	29.9*	5.0	-4.8	-4.4
Cc1ccc2cc(CCNC(=O)Cc3ccc(F)cc3)c(=O)[nH]c2c1	x	-13.0	x	x	x	x
CC(C)(C)C(=O)[C@@H]1[C@@H]2C(=O)N(c3ccc4c(c3)OCCO4)C(=O)[C@@H]2C2c3ccccc3C=CN21 (stereo not given in full)	-2.7	23.4	53.5*	16.7	x	-6.6
CSCC(=O)NC1CCCc2c1cnn2-c1cc(F)cc(F)c1 (stereo not given)	1.9	-16.5	30.2*	-1.9	-0.2	-25.6
Cc1ccc(SCC(=O)OCC(=O)NC2CCCCCCC2)cc1	x	-6.6	29.8*	x	9.2	4.2
CCN1CCCc2cc(CN(CCN3CCOCC3)C(=S)Nc3ccc(C)cc3)ccc21	2.9	30.3	4.0	26.9	-1.7	x
Oc1ccccc1N=N/C(=N/Nc1ccccc1O)c1ccccc1	x	i	6.7	x	x	x
CCOC(=O)C1=C(C)N[C@@]2(O)c3ccccc3C(=O)[C@@]12O	-1.3	-8.3	22.2	-0.1	x	x
CCCCNC(=O)C[C@H]1C[C@@]2(C(=O)OC)C(=C[C@H](C(C)C)O[C@@H]2C2CC2)N(CCC2=CCCCC2)C1=O	x	x	17.8	x	x	x
COc1ccccc1C(=O)Nc1ccc(NC(=O)C2CCCCC2)nc1	0.8	3.2	39.4*	21.1	11.7	-20.6
